Inconclusive results are not listed. Values without a mark were called inactive. Active and inactive are the calls of the source. Calls come from the whole dose curve; as a rule, active = well fitted cell-killing curve with a large enough effect; inconclusive = small, poorly fitted or top-dose-only effect, or effect the other way; inactive = flat fitted curve, though single readings scatter. Where a SMILES comes first, the peptide text is derived from it. [ ]: non-standard residue; d: D form. Ala(indol-2-yl) = N[C@@H](Cc1cc2ccccc2[nH]1)C(=O)O; Aib = CC(C)(N)C(=O)O
% is set by controls: 0 for no effect and ±100 for the full control effect; potency is the fitted concentration of half-maximal effect.

One experiment concerns CASKI. Kind of experiment: Primary qHTS to identify gynecologic anti-cancer compounds using libraries of approved drugs and bioactive compounds (AID 1345084). Note: nearly all actives have a fitted effect of over 55% in size. The conditions noted are these: Gynecologic cancer cell panel viability, ATPlite luminescence, 48 h; series mostly up to 57.5 µM; activity change, negative = cytotoxicity: at the top concentration. The method, boiled down: (§1)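 Cells, 1,000 per well, plated 16 h, then exposed 48 h at 37 C to compounds. Viability by ATPlite luminescence after 15 min at room temperature.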
As to `N#CC(O[C@@H]1O[C@H](CO)[C@@H](O)[C@H](O)[C@H]1O)c1ccccc1` (stereo not given in full), the “activity change, negative = cytotoxicity” value is -4.85%.
Take `CC(=O)O[C@H]1CN2CCC1CC2`: the “activity change, negative = cytotoxicity” value is 6.25%.
`CC(=O)OC[C@]12C[C@H](O)C(C)=C[C@H]1O[C@@H]1[C@H](O)[C@@H](OC(C)=O)[C@@]2(C)[C@]12CO2`: the Potency is 31.6 nM (active).
Regarding `CC[C@@H]1C[C@H]2CC[C@H](O2)[C@H](C)C(=O)O[C@@H](C)C[C@@H]2CC[C@@H](O2)[C@@H](C)C(=O)O[C@H](CC)C[C@H]2CC[C@H](O2)[C@H](C)C(=O)O[C@@H](C)C[C@@H]2CC[C@@H](O2)[C@@H](C)C(=O)O1`, the Potency was 447 nM (active).
The same measure, in the same setting: to `N#Cc1cn([C@@H]2O[C@H](CO)[C@H](O)[C@@H]2O)c2ncnc(N)c12` belongs 282 nM (active).

Another experiment relates to Es-2. Described as above. The conditions noted are these: Gynecologic cancer cell panel viability, ATPlite luminescence, 48 h; series mostly up to 57.5 µM; activity change, negative = cytotoxicity: at the top concentration. In outline:
as §1
Consider `O=C(OC[C@H]1O[C@@H](Oc2ccc(O)cc2CO)[C@H](O)[C@@H](O)[C@@H]1O)c1ccccc1`, for which the “activity change, negative = cytotoxicity” value is 3.86% [at 25.3 µM].
Take `CC(=O)O[C@@H]1[C@@H](O)[C@H]2O[C@@H]3C=C(C)[C@@H](O)C[C@]3(CO)[C@]1(C)[C@]21CO1`: the Potency is 2000 nM (active).
For the molecule `CC(C)(NC(=O)[C@@H](N)Cc1ccc(O)cc1)C(=O)N[C@@H](Cc1cc2ccccc2[nH]1)C(=O)N[C@@H](Cc1ccccc1)C(=O)O` (H-Y[Aib][Ala(indol-2-yl)]F-OH), the activity change, negative = cytotoxicity is 0.783% [at 11.6 µM].
Same read-out and setting: to `COc1ccc2c3c([nH]c2c1)C(C=C(C)C)N1C(=O)C2CCCN2C(=O)C1C3` (stereo not given) belongs 7.33% [at 38.5 µM].
On to `C[C@@H]1C[C@@H](O)[C@]2(O)O[C@@H]3C[C@@]4(C=O)C(CC[C@@H]5C4CC[C@]4(C)[C@@](O)(C6=CC(=O)OC6)CC[C@]54O)C[C@H]3OC2O1` (stereo not given in full), for which the Potency was 3550 nM (active).
Still for that read-out and setting: the value for `CC(=O)OC[C@]12C[C@H](OC(=O)CC(C)C)C(C)=C[C@H]1O[C@@H]1[C@H](O)[C@@H](OC(C)=O)[C@@]2(C)[C@@]12CO2` was 100 nM (active); that for `CC[C@H](C)[C@H](NC(=O)[C@H]1CCCCN1C)C(=O)N(COC(=O)CC(C)C)[C@H](C[C@@H](OC(C)=O)c1nc(C(=O)N[C@@H](Cc2ccc(O)cc2)C[C@H](C)C(=O)O)cs1)C(C)C` was 8.3 nM (active).
The same measure, in the same setting: to `CN[C@@H]1C[C@H]2O[C@@](C)([C@@H]1OC)n1c3ccccc3c3c4c(c5c6ccccc6n2c5c31)C(=O)NC4` belongs 631 nM (active); to `CC1=C[C@H]2O[C@@H]3C[C@H]4OC(=O)/C=C/C=C/C(=O)OCC/C(C)=C/C(=O)OC[C@@]2(CC1)[C@]4(C)[C@]31CO1`, 25.1 nM (active); to `CC(=O)OC[C@]12C[C@H](OC(=O)CC(C)C)C(C)=C[C@H]1O[C@@H]1[C@H](O)[C@@H](O)[C@@]2(C)[C@]12CO2`, 178 nM (active).
The same measure, in the same setting: the value for `CC(=O)OC[C@]12C[C@H](OC(=O)CC(C)C)C(C)=C[C@H]1O[C@@H]1[C@H](O)C[C@@]2(C)[C@]12CO2` was 3980 nM (active); that for `COC1CC(O[C@H]2CC[C@]3(C)C4CC[C@]5(C)[C@@H](C6=CC(=O)OC6)[C@@H](OC(C)=O)C[C@]5(O)C4CC[C@@H]3C2)OC(C)C1O[C@@H]1O[C@H](CO)[C@@H](O)[C@H](O)[C@H]1O` (stereo not given in full) was 794 nM (active).
In the case of `Cc1c(Cl)c(OCC(=O)N2CCN(C)CC2)nc2sc(C(=O)NC3CC3)c(N)c12`, the “activity change, negative = cytotoxicity” value was 6.37%.
`CO[C@H]1[C@H](O)[C@H](O[C@H]2CC[C@]3(C=O)C4CC[C@]5(C)[C@H](C6=CC(=O)OC6)CC[C@]5(O)C4CC[C@@H]3C2)O[C@@H](C)[C@@H]1O` (stereo not given in full): the Potency is 100 nM (active).
Turning to `C[C@H]1O[C@@H](O[C@H]2CC[C@]3(C=O)C4CC[C@]5(C)[C@@H](C6=CC(=O)OC6)CC[C@]5(O)[C@@H]4CC[C@]3(O)C2)C[C@@H](O)[C@@H]1O` (stereo not given in full), the Potency is 141 nM (active).
On the same count and under the same terms, to `COC1CC(O[C@H]2CC[C@]3(C=O)C4CC[C@]5(C)[C@@H](C6=CC(=O)OC6)CC[C@]5(O)[C@@H]4CC[C@@H]3C2)OC(C)C1O[C@@H]1O[C@H](CO)[C@@H](O[C@@H]2O[C@H](CO)[C@@H](O)[C@H](O)[C@H]2O)[C@H](O)[C@H]1O` (stereo not given in full) belongs 398 nM (active); to `C[C@]12CC[C@H](O)C[C@H]1CC[C@@H]1[C@@H]2[C@H](O)C[C@]2(C)[C@@H](c3ccc(=O)oc3)CC[C@]12O`, 100 nM (active); to `C[C@H]1O[C@@H](O[C@H]2CC[C@]3(CO)C4CC[C@]5(C)[C@@H](C6=CC(=O)OC6)CC[C@]5(O)[C@@H]4CC[C@H]3C2)[C@H](O)[C@H](O)[C@@H]1O[C@@H]1O[C@H](CO)[C@@H](O)[C@H](O)[C@H]1O` (stereo not given in full), 3550 nM (active).
Same read-out and setting: to `CC1=C[C@H]2O[C@@H]3[C@H](O)[C@@H](O)[C@](C)([C@@]2(CO)C[C@@H]1O)[C@]31CO1` belongs 10000 nM (active).
Take `C[C@H]1O[C@@H](n2cnc3c(N)ncnc32)C[C@@H]1O`: the “activity change, negative = cytotoxicity” value was 1.63%.
Same read-out and setting: to `OCc1nnc2n1-c1ccc(Cl)cc1C(c1ccccc1Cl)=NC2` belongs 4.25%; to `CC[C@H]1C2CC3[C@@H]4N(C)c5ccccc5[C@]45C[C@@H]([C@H]2[C@H]5O)N3[C@@H]1O`, 0.585% [at 38.5 µM].
Regarding `CO[C@@H]1C[C@H](O[C@H]2CC[C@@]3(C)C(CCC4C3CC[C@]3(C)[C@@H](C5=CC(=O)OC5)[C@@H](OC(C)=O)CC43O)C2)O[C@H](C)[C@@H]1O[C@H]1O[C@H](CO[C@@H]2O[C@H](CO)[C@@H](O)[C@H](O)[C@H]2O)[C@@H](O)[C@H](O)[C@H]1O` (stereo not given in full), the Potency is 1260 nM (active).
The same measure, in the same setting: to `CC1=CC2OC3[C@H](O)C[C@@](C)([C@]34CO4)[C@@]2(CO)[C@H](O)C1=O` (stereo not given in full) belongs 10000 nM (active).
Turning to `CC(=O)O[C@H]1CC[C@@]2(CI)C(=CC[C@@H]3[C@@H]2CC[C@]2(C)C(=O)CC[C@@H]32)C1`, the “activity change, negative = cytotoxicity” value was -1.94%.
Regarding `C=C1[C@@H](C)[C@H]2[C@H](Cc3ccccc3)NC(=O)[C@]23OC(=O)/C=C/C(=O)CCC[C@@H](C)C/C=C/[C@H]3[C@@H]1O`, the Potency was 14100 nM (active).
Regarding `C[C@H](CCC(=O)O)C[C@H](C)C[C@H](C)C(=O)/C=C(\O)[C@H](C)C[C@H](C)C/C=C/[C@@H](C)[C@@H](O)[C@@H](C)[C@@H](O)C[C@@H]1CC[C@@](C)([C@H]2CC[C@@](C)([C@@H](C)O)O2)O1`, the “activity change, negative = cytotoxicity” value was -23.4% [at 25.3 µM].
The same measure, in the same setting: to `C[C@H]1C/C=C/[C@H]2[C@@H]3O[C@]3(C)[C@@H](C)[C@H]3[C@H](Cc4ccccc4)NC(=O)[C@]32OC(=O)O/C=C/[C@@](C)(O)C1=O` belongs -26.3% [at 25.3 µM].
Same read-out and setting: to `CC(C)(C)[C@]1(O)C[C@@H]2OC(=O)C[C@@]23C(=O)O[C@@H]2OC(=O)[C@@H](O)[C@]213` belongs 3.25% [at 38.5 µM]; to `N#CC(O[C@@H]1O[C@H](CO)[C@@H](O)[C@H](O)[C@H]1O)c1ccccc1` (stereo not given in full), 1.26%.
Take `COC1CC(O[C@H]2CC[C@]3(C)C4CC[C@]5(C)[C@@H](C6=CC(=O)OC6)[C@@H](OC(C)=O)C[C@]5(O)C4CC[C@@H]3C2)OC(C)C1O` (stereo not given in full): the Potency is 891 nM (active).
`CC(=O)O[C@H]1CN2CCC1CC2`: the “activity change, negative = cytotoxicity” value was -0.108%.
Turning to `CC(=O)OC[C@]12C[C@H](O)C(C)=C[C@H]1O[C@@H]1[C@H](O)[C@@H](OC(C)=O)[C@@]2(C)[C@]12CO2`, the Potency was 199 nM (active).
With `CC1=CC(=O)[C@@H](O)[C@]2(C)C3[C@@H](O)[C@@H]4OC(=O)[C@@H]([C@H]4C)[C@]3(C)C(=O)C[C@@H]12` (stereo not given in full), the Potency was 8910 nM (active).
On the same count and under the same terms, to `CC[C@@H]1C[C@H]2CC[C@H](O2)[C@H](C)C(=O)O[C@@H](C)C[C@@H]2CC[C@@H](O2)[C@@H](C)C(=O)O[C@H](CC)C[C@H]2CC[C@H](O2)[C@H](C)C(=O)O[C@@H](C)C[C@@H]2CC[C@@H](O2)[C@@H](C)C(=O)O1` belongs 708 nM (active).
